Compound activity: PubChem, several laboratories
An excerpt weighted towards active compounds, which were near 1.7% of everything screened.
TAG inh: triacylglycerol accumulation inhibition. H9c2 cells, Nile Red lipid (TAG) fluorescence; cells loaded with 200 µM oleic acid. inhibition, % at 12.5 µM. 230,000 compounds, 0.66% hits;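 active means pattern-corrected inhibition of lipid staining of at least 50% with the nuclear-stain viability signal not falling by more than 50%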;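 further: 0% = DMSO wells and 100% = triacsin C control wells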
MIN6 prolif-1: MIN6 beta-cell proliferation induction; MIN6 cells proliferation, ATPlite luminescence, 48 h; cells starved in 0.2% serum; 100% = growth in 10% serum; 330,000 compounds, 0.29% hits; proliferation, % at 10 µM; AID 2380;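 active means compounds whose signal lies at least 3.5 SD above the mean of all wells on their plate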;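 further: 0% = DMSO-treated cells in low-serum medium and 100% = 10% serum control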
CHT PAM: allosteric activators of human choline transporter CHT; CHT-expressing cells, membrane potential dye, choline EC20; active compounds read high; LV-AA mutant CHT in HEK293 cells; AID 488977; 310,000 compounds, 0.49% hits; B-score at 10 µM;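 active means initial fluorescence not abnormally high and integrated response B-score, plate-corrected, over 3 SD above library mean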
Target sequence (Q9GZV3 whole entry, looked up): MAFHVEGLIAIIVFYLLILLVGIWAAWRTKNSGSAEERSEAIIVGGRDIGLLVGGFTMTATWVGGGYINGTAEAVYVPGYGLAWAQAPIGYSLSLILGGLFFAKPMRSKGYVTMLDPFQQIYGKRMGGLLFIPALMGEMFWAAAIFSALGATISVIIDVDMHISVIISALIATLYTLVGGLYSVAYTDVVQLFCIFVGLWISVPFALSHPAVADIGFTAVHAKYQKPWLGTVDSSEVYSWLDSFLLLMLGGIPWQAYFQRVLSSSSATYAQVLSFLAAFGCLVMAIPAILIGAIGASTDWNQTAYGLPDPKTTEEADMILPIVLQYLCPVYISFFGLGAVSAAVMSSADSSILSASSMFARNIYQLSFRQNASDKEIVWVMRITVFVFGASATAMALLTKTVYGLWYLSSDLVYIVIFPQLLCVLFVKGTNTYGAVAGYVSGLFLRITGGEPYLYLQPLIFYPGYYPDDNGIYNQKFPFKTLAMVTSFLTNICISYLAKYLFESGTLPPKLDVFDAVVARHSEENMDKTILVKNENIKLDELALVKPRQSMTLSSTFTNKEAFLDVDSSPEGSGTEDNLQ
CHT block: inhibits the human high affinity choline transporter; Q9GZV3; 310,000 compounds, 0.86% hits; CHT-expressing cells, membrane potential dye, choline response; active compounds read low; B-score at 10 µM;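 active means B-score over 3 SD under the library average, and starting fluorescence ratio not unusually high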;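 further: choline stimulus applied at its EC90 after an EC20 pre-addition; B-score computed on integrated fluorescence ratio after choline addition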
MIN6 prolif-2: confirmation of inducers of beta-cell replication in MIN6 cells. shares compounds with MIN6 prolif-1. MIN6 beta-cell proliferation, ATPlite luminescence, 48 h; cells kept in 0.2% serum; scaled between 0.2% and 10% serum. proliferation increase, % at 50 µM. 920 tested, under 10 active;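 active means proliferation increase above 40% at any of the four tested concentrations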
* = called active by the depositor; i = inactive; . = no result given.

SMILES	TAG inh	MIN6 prolif-1	CHT PAM	CHT block	MIN6 prolif-2
COc1ccc(NC(=O)C2CCCN2C(=O)NC2CCCCC2)cc1 (centres undefined)	.	4	i	i	.
Cc1ccc(CSCCNS(=O)(=O)c2ccccc2)cc1	-21	3	i	i	.
Cc1ccc(C(=O)C[n+]2cccc(C(N)=O)c2)cc1	6	-1	i	i	.
Cc1nc(N)c(C#N)c(-c2ccccc2)c1C	2	5.9*	i	i	3
Cc1ccc(NC(=O)COC(=O)CNC(=O)c2ccc(C)s2)cc1	-16	0	i	i	.
CCOc1cc(/C=N/n2nnnc2N)ccc1OCc1c(C)no[n+]1[O-]	-3	0.0*	i	i	3
COc1ccccc1NC(=O)CSc1c2c(nc3ccccc13)CCC2	.	8.4*	i	i	-6
Cc1cc(C)c2c(c1)/C(=N/NC(=O)c1cc(C)oc1C)CCC2	.	0.0*	i	i	-1
COc1nc(N(C)C)nc(N(C#N)S(=O)(=O)c2ccc(C)cc2)n1	.	5.8*	i	i	1
O=C(c1ccc(COc2ccccc2[N+](=O)[O-])o1)N1CCCCC1	.	-2	i	i	.
O=C(Cc1ccc(-c2ccccc2)cc1)Nc1ccccc1	.	6.0*	i	i	-1
CCOc1ccc(/C=C2\SC(=S)N(CCC(=O)O)C2=O)cc1	6	-3	i	i	.
O=C(CSc1nnc2ccccn12)NNC(=O)c1ccc(Br)cc1	6	1	i	i	.
COc1ccc(NC(=O)C=C(C)C)cc1Cl	.	-3	i	i	.
Cn1c(=O)c(Nc2ccc(Cl)cc2)c2c3c(cccc31)C(=O)c1ccccc1-2	.	-5	i	i	.
CC1CN(c2nc(N(C)c3ccccc3)nc(N)c2[N+](=O)[O-])CC(C)O1 (centres undefined)	.	8.7*	i	i	-3
O=C(COC(=O)c1cccnc1Cl)Nc1ccc(N2CCOCC2)cc1	-4	.	.	.	.
CC(NC(=O)CNC(=O)C(Cc1ccccc1)NC(=O)OCc1ccccc1)C(N)=O (centres undefined)	-23	0	i	i	.
O=C(Nc1cccc(Cl)c1)Nc1ccnc(-c2cccnc2)n1	18	11*	i	i	5
CCOC(=O)c1cnc(-n2nc(C)cc2C)nc1Oc1ccccc1F	3	7.8*	i	i	-6
C=CCNC(=O)c1c2c(nc3ccccc13)-c1ccccc1CC2	-4	7.0*	i	i	-4
CN1CCN(C(=O)CCN2C(=O)c3ccccc3C2=O)CC1	6	-3	i	i	.
COc1ccccc1NC(=O)CCCN1C(=O)C(c2ccccc2)Oc2cccnc21 (centres undefined)	.	13*	i	i	-6
COC(=O)[C@H](CCSC)NC(=O)NCc1ccc(S(N)(=O)=O)cc1	.	8.2*	i	i	-3
CC(=O)Nc1ccc(Oc2cnccn2)cc1	.	0.0*	i	i	2
SMILES	TAG inh	MIN6 prolif-1	CHT PAM	CHT block	MIN6 prolif-2
COCCCn1c(-c2ccc(OC)cc2)nc2c1c(=O)[nH]c(=O)n2Cc1ccccc1	.	0.0*	i	i	-4
FC(F)(F)COc1nc(N2CCOCC2)nc(N(c2ccccc2)c2ccccc2)n1	.	-4	i	i	.
CC(=O)N1c2ccc(S(=O)(=O)N3CCCC3)cc2CC1C(=O)NC(C)C (centres undefined)	.	13*	i	i	1
CCc1cc(C(=O)NC2CCCc3c2cnn3-c2ccc(F)cc2F)no1 (centres undefined)	-31	.	.	.	.
CCOC(=O)c1c(S(=O)(=O)NCC(=O)Nc2ccccc2OC)c(C)n(C)c1C	.	13*	i	i	2
NC(=O)c1cc(S(=O)(=O)N2CCc3ccccc3C2)cs1	.	-4	i	i	.
Cc1cccc(C)c1NC(=O)CSc1nc(C2CC2)nc2ccccc12	.	0.0*	i	i	2
O=C(c1ccc2c3c(cccc13)CC2)N1CCOCC1	4	5.3*	i	i	1
CN(C)c1ccnc2sc3c(SCc4ccc(Cl)cc4)ncnc3c12	5	-1	i	i	.
CCCc1nc2c(sc3nc4c(cc32)COC(C)(C)C4)c(=O)n1CCN(CC)CC	-6	-2	i	i	.
CCOC(=O)c1csc(-c2csc(CCNC(=O)c3ccccc3)n2)n1	10	.	.	.	.
COc1cccc(CN2CCC(C(=O)NC(C)c3cccc4ccccc34)CC2)c1 (centres undefined)	-8	.	.	.	.
N#Cc1ccc(C(=O)Nn2cnnc2)cc1	.	8.2*	i	i	-1
Cc1ccc(CSc2nnc(-c3ccccn3)n2C)cc1	-117	7.1*	i	i	-4
Fc1cccc(Nc2nc3ccccc3n3nnnc23)c1	14	13*	i	i	4
CN(C)c1ncc(CN2CCC(CO)(CCCc3ccccc3)CC2)s1	3	7.3*	i	i	-3
COc1ccc(C(=O)NNC(=O)CSc2nnc(COc3ccccc3OC)n2C)cc1	.	-2	i	i	.
Cc1ccc(CNC(=O)CCNC(=O)N2CCn3c2nc2ccccc23)cc1	.	14*	i	i	-2
CC(=O)Nc1nnc(SCC(=O)NCc2ccc3c(c2)OCO3)s1	.	13*	i	i	-2
COC(=O)Cc1c(O)ccn(CCc2ccc(OC)c(OC)c2)c1=O	-24	7.2*	i	i	1
CC(=O)Nc1ccc(Oc2cnc3ccccc3n2)cc1	.	3	i	i	.
COc1cc(-c2nc3ccccc3s2)ccc1O	.	-2	i	i	.
CC(C)Cc1nc2ccccc2[nH]1	2	-5	i	i	.
O=C(c1ccco1)N1CCN(c2ccc([N+](=O)[O-])c(N3CCOCC3)c2)CC1	-5	9.7*	i	i	1
CS(=O)(=O)c1ccc(Cl)c(NC(=O)c2ccc(-n3cncn3)c([N+](=O)[O-])c2)c1	0	.	.	.	.
c1ccc(-c2nc(N3CCCCCC3)c3ccccc3n2)nc1	0	-4	i	i	.
NS(=O)(=O)c1ccc(NCCCn2ccnc2)c([N+](=O)[O-])c1	.	3	i	i	.
